Assay results reported in the supplement of paper PMC10849652.
Of roughly 7,900 targets only a part is listed; those with a hit were picked by preference. About 0.6% of all pairs of compound and target were hits.

Tests used:
Assay in all cases: log2 fold change, soluble protein after heating vs DMSO (PISA); higher = thermal stabilisation; K562 cells, 10 uM, 30 min; active = over 0.2 and 3.5 SD of the protein, either way, in both replicates (recomputed)
[1] = compound: CC1=C(C=C(C=C1)NC(=O)C2=CC(=CC=C2)C(C)(C)C#N)NC3=CC4=C(C=C3)N=CN(C4=O)C
Summary of the method: (§1)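 Soluble protein was quantified by TMTpro 16plex LC-MS/MS after channel sums were equalised. It was obtained as the supernatant after 21,000xg for 90 min from pooled aliquots of K562 cells (2×10^6 cells/mL, 10 μM compound, 30 min) heated for 3 min across 48°C-58°C and extracted in PBS with 0.5% NP-40 at 4°C. Thermal stability values are relative to control samples and come from duplicates. They are given as log2 fold changes.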

[2] = compound: CC1=C(C=C(C=C1)NC(=O)C2=CC(=CC=C2)N(C)C)NC(=O)C3=CC=C(C=C3)O
Summary of the method: as §1

[3] = compound: CC1=CC=C(C=C1)SC2=C3C=C(SC3=CN=C2)C(=O)N
Summary of the method: as §1

[4] = compound: CC1=NC(=CC=C1)C2=C(N=C(N2)C(C)(C)C)C3=CC4=NC=CN=C4C=C3
Summary of the method: as §1

Nexturastat A = compound: CCCCN(Cc1ccc(C(=O)NO)cc1)C(=O)Nc1ccccc1 [Nexturastat A]
Summary of the method: as §1

vemurafenib = compound: CCCS(=O)(=O)Nc1ccc(F)c(C(=O)c2c[nH]c3ncc(-c4ccc(Cl)cc4)cc23)c1F [vemurafenib]
Summary of the method: as §1

[5] = compound: CCCS(=O)(=O)Nc1ccc(F)c(C(=O)c2c[nH]c3ncc(Cl)cc23)c1F
Summary of the method: as §1

[6] = compound: CCCc1cc(C)[nH]c(=O)c1CNC(=O)c1cc(-c2ccnc(N3CCN(C)CC3)c2)cc2c1cnn2C(C)C
Summary of the method: as §1

givinostat = compound: CCN(CC)Cc1ccc2cc(COC(=O)Nc3ccc(C(=O)NO)cc3)ccc2c1 [givinostat]
Summary of the method: as §1

barasertib = compound: CCN(CCCOc1ccc2c(Nc3cc(CC(=O)Nc4cccc(F)c4)[nH]n3)ncnc2c1)CCOP(=O)(O)O [barasertib]
Summary of the method: as §1

[7] = compound: CC[C@@H]1C(=O)N(C)c2cnc(Nc3ccc(C(=O)NC4CCN(C)CC4)cc3OC)nc2N1C1CCCC1
Summary of the method: as §1

volasertib = compound: CC[C@@H]1C(=O)N(C)c2cnc(Nc3ccc(C(=O)N[C@H]4CC[C@H](N5CCN(CC6CC6)CC5)CC4)cc3OC)nc2N1C(C)C [volasertib]
Summary of the method: as §1

[8] = compound: CC[C@H](C)N1C=C(C2=C(C=C(C=C21)C3=CN=C(C=C3)N4CCNCC4)C(=O)NCC5=C(C=C(NC5=O)C)C)C
Summary of the method: as §1

epoxomicin = compound: CC[C@H](C)[C@@H](C(=O)N[C@@H]([C@@H](C)O)C(=O)N[C@@H](CC(C)C)C(=O)[C@]1(CO1)C)NC(=O)[C@H]([C@@H](C)CC)N(C)C(=O)C [epoxomicin]
Summary of the method: as §1

[9] = compound: CCn1c(C(=O)N(C2CC2)C2CC2)cc2c3c(ncn3C)c(Nc3cc(C)n(C)n3)nc21
Summary of the method: as §1

[10] = compound: CCn1cc(-c2ccnc3[nH]c(-c4cccc(CN(C)C)c4)cc23)c(-c2ccc(NC(=O)N(C)C)cc2)n1
Summary of the method: as §1

[11] = compound: CN(C)CC(=O)Nc1ccc2[nH]c(=O)c3ccccc3c2c1
Summary of the method: as §1

rosiglitazone = compound: CN(CCOC1=CC=C(C=C1)C[C@H]2C(=O)NC(=O)S2)C3=CC=CC=N3 (racemic) [rosiglitazone]
Summary of the method: as §1

[12] = compound: CN1C2=C(C3=C1C(=O)N(N=C3)CC4=CC(=CC=C4)N)SC(=C2)S(=O)C
Summary of the method: as §1

[13] = compound: CN1CCC(CNc2ccc3ncc(-c4cccc(OC(F)(F)F)c4)n3n2)CC1
Summary of the method: as §1

UniProt P56211, sequence (P56211 whole entry, looked up): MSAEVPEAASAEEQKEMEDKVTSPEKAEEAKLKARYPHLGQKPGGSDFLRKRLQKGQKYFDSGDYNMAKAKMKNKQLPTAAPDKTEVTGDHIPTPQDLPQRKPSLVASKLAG
UniProt Q9UII2, sequence (Q9UII2 whole entry, looked up): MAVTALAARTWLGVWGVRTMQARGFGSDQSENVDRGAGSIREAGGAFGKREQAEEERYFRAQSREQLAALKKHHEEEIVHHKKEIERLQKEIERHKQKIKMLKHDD
UniProt Q9UKG1, sequence (Q9UKG1 whole entry, looked up): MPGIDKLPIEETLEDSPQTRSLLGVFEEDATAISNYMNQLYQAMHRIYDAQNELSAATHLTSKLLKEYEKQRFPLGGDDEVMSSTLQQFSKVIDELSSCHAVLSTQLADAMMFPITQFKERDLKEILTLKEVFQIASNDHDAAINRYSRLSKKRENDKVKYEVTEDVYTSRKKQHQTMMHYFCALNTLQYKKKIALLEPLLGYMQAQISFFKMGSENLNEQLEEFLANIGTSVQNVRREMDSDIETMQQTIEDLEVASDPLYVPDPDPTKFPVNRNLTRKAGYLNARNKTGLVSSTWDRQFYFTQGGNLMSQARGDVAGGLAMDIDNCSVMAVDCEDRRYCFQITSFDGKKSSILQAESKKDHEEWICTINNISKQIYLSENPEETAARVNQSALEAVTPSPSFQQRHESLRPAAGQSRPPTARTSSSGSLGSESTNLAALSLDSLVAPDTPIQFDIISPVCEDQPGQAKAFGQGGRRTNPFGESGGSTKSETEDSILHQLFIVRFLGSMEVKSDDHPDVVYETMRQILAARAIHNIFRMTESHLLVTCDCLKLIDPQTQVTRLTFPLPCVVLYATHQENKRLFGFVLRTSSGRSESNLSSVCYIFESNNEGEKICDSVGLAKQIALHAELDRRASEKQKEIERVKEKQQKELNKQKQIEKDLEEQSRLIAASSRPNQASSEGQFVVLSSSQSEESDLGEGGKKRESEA
UniProt Q4G176, sequence (Q4G176 whole entry, looked up): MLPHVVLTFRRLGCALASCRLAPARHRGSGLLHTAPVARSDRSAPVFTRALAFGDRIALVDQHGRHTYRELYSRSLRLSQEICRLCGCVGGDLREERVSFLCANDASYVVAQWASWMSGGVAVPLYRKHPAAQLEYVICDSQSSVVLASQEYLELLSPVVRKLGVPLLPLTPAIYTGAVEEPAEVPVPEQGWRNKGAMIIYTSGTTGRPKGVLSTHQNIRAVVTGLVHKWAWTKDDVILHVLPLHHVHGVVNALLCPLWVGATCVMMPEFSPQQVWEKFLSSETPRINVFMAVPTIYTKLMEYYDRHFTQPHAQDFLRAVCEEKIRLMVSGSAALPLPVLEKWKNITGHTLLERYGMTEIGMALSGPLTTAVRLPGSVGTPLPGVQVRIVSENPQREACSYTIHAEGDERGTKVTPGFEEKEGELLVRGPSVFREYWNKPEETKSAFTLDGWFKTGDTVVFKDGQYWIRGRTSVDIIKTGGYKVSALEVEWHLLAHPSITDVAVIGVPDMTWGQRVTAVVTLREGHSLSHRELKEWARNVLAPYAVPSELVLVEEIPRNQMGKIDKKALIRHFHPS
UniProt P54886, sequence (P54886 whole entry, looked up): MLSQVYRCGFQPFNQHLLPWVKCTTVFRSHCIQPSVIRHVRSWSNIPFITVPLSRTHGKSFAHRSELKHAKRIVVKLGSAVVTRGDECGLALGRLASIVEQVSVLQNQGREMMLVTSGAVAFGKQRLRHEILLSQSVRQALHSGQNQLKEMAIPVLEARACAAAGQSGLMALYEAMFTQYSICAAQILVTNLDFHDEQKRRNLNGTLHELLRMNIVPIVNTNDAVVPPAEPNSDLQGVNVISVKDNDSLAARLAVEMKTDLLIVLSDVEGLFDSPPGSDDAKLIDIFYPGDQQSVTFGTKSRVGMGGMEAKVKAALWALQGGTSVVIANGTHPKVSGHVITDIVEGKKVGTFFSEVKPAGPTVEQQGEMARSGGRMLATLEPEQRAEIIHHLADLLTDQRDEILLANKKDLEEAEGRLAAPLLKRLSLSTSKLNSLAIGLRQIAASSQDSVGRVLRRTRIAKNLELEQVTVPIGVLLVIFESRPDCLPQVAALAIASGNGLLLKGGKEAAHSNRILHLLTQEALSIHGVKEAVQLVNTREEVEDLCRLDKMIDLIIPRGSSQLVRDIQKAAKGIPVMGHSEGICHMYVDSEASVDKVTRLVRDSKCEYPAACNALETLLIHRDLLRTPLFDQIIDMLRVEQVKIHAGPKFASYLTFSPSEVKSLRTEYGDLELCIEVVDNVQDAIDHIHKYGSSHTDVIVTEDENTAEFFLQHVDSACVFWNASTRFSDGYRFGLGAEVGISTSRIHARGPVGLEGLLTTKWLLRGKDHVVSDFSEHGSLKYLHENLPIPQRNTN
UniProt Q9UBL3, sequence (Q9UBL3 whole entry, looked up): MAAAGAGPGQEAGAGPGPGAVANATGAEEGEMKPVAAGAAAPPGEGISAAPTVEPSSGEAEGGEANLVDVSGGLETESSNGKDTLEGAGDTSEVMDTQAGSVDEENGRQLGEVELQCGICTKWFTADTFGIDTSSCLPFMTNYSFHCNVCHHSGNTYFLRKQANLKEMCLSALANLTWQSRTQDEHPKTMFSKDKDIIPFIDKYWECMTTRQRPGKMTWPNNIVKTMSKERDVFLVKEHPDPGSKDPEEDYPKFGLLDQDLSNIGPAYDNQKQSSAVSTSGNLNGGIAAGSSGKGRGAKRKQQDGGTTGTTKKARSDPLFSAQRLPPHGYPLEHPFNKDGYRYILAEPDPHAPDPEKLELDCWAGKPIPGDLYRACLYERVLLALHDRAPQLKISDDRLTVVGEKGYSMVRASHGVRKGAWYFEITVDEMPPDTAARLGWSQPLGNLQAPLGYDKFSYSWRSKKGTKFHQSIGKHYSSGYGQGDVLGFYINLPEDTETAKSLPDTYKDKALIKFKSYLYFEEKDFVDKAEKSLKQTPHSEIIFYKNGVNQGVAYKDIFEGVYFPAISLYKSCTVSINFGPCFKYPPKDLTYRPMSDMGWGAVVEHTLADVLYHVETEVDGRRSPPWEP
UniProt Q9Y312, sequence (Q9Y312 whole entry, looked up): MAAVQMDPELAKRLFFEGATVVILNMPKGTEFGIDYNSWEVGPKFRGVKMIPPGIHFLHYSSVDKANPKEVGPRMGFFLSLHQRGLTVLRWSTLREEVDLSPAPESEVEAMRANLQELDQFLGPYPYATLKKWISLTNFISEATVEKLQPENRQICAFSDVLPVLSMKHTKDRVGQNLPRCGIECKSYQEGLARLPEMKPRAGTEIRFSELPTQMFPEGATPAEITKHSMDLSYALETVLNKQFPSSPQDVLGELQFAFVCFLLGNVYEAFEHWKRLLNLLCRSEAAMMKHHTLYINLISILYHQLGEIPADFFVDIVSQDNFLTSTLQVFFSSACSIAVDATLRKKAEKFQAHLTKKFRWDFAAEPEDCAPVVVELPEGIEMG

Target | log2 fold change [1] | log2 fold change [2] | log2 fold change [3] | log2 fold change [4] | log2 fold change (Nexturastat A) | log2 fold change (vemurafenib) | log2 fold change [5] | log2 fold change [6] | log2 fold change (givinostat) | log2 fold change (barasertib) | log2 fold change [7] | log2 fold change (volasertib) | log2 fold change [8] | log2 fold change (epoxomicin) | log2 fold change [9] | log2 fold change [10] | log2 fold change [11] | log2 fold change (rosiglitazone) | log2 fold change [12] | log2 fold change [13]
ASH2L (UniProt Q9UBL3) | 0.018 (inactive) | -0.047 (inactive) | 0.003 (inactive) | 0.01 (inactive) | -0.003 (inactive) | 0.057 (inactive) | 0.071 (inactive) | -0.022 (inactive) | 0.031 (inactive) | 0.007 (inactive) | -0.117 (inactive) | -0.327 (active) | 0.079 (inactive) | 0.041 (inactive) | -0.017 (inactive) | -0.012 (inactive) | -0.003 (inactive) | -0.004 (inactive) | 0.001 (inactive) | -0.012 (inactive)
ARPP19 (UniProt P56211) | -0.012 (inactive) | 0.199 (inactive) | 0.057 (inactive) | 0.125 (inactive) | -0.04 (inactive) | 0.041 (inactive) | 0.043 (inactive) | -0.106 (inactive) | -0.003 (inactive) | -0.012 (inactive) | 0.013 (inactive) | 0.016 (inactive) | -0.01 (inactive) | 0.041 (inactive) | 0.029 (inactive) | -0.052 (inactive) | 0.032 (inactive) | 0.001 (inactive) | 0.069 (inactive) | -0.041 (inactive)
AAR2 (UniProt Q9Y312) | -0.01 (inactive) | -0.026 (inactive) | -0.032 (inactive) | -0.035 (inactive) | 0.074 (inactive) | -0.018 (inactive) | 0.021 (inactive) | -0.105 (inactive) | 0.018 (inactive) | -0.023 (inactive) | -0.032 (inactive) | -0.016 (inactive) | -0.03 (inactive) | 0.037 (inactive) | -0.038 (inactive) | 0.106 (inactive) | -0.001 (inactive) | 0 (inactive) | -0.087 (inactive) | -0.096 (inactive)
ACSF3 (UniProt Q4G176) | -0.002 (inactive) | 0.038 (inactive) | 0.007 (inactive) | 0.023 (inactive) | -0.005 (inactive) | 0.029 (inactive) | 0.003 (inactive) | 0.008 (inactive) | -0.022 (inactive) | 0.051 (inactive) | -0.014 (inactive) | -0.093 (inactive) | 0.039 (inactive) | 0.152 (inactive) | 0.034 (inactive) | -0.17 (inactive) | 0.008 (inactive) | 0.125 (inactive) | 0.016 (inactive) | -0.116 (inactive)
ARFGEF1 (UniProt Q9Y6D6) | -0.03 (inactive) | -0.013 (inactive) | -0.014 (inactive) | 0 (inactive) | -0.042 (inactive) | 0.035 (inactive) | 0.041 (inactive) | 0.155 (inactive) | 0.029 (inactive) | -0.015 (inactive) | -0.022 (inactive) | -0.248 (inactive) | 0.01 (inactive) | 0.033 (inactive) | -0.007 (inactive) | 0.011 (inactive) | -0.005 (inactive) | 0.045 (inactive) | -0.037 (inactive) | -0.046 (inactive)
ALDH18A1 (UniProt P54886) | -0.179 (inactive) | 0.002 (inactive) | -0.04 (inactive) | 0.101 (inactive) | 0.035 (inactive) | 0.068 (inactive) | 0.057 (inactive) | -0.137 (inactive) | 0.141 (inactive) | 0.214 (inactive) | -0.418 (inactive) | -0.713 (active) | 0.092 (inactive) | 0.1 (inactive) | -0.117 (inactive) | -0.208 (inactive) | 0.041 (inactive) | 0.148 (inactive) | 0.054 (inactive) | -0.054 (inactive)
APPL1 (UniProt Q9UKG1) | 0.012 (inactive) | 0.008 (inactive) | 0.035 (inactive) | 0.015 (inactive) | -0.032 (inactive) | 0.066 (inactive) | 0.017 (inactive) | -0.033 (inactive) | 0.039 (inactive) | 0.02 (inactive) | -0.149 (inactive) | -0.317 (active) | 0.058 (inactive) | -0.044 (inactive) | 0.038 (inactive) | -0.021 (inactive) | 0.02 (inactive) | 0.044 (inactive) | -0.113 (inactive) | -0.065 (inactive)
ATP5IF1 (UniProt Q9UII2) | -0.035 (inactive) | 0.009 (inactive) | -0.005 (inactive) | 0.021 (inactive) | -0.041 (inactive) | -0.078 (inactive) | -0.043 (inactive) | -0.022 (inactive) | -0.005 (inactive) | 0.026 (inactive) | -0.149 (inactive) | 0.141 (inactive) | -0.078 (inactive) | -0.041 (inactive) | 0.021 (inactive) | 0.013 (inactive) | -0.13 (inactive) | -0.02 (inactive) | -0.04 (inactive) | 0.037 (inactive)
